Measurements taken from the supplement of paper PMC7366291.
Counter-ions that a name gives are not always drawn. ± gives the standard deviation or the standard deviation of the averaged measurements.

What was measured:
Conditions in all cases: 25 µM; exposure: 24-48 hpf
[1] = tested on: Danio rerio Tg(wt1b:EGFP) embryo, pronephros; experiment: glomerular separation, fold change vs DMSO control; higher = glomeruli further apart (abnormal)
Method in brief: (§1)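 Each feature value is a fold change relative to the mean of same-day DMSO-treated embryos. Embryos of the Tg(wt1b:EGFP) zebrafish line, dechorionated, received 25 μM compound in 0.5% DMSO from 24 to 48 hpf at 28.5°C, in HEPES-buffered E3 with 0.003% PTU. Distances and angles were computed by a Fiji macro from 16 manually set reference points on maximum projections of dorsal pronephros images, and values beyond 2 SD of the feature mean were removed.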

[2] = tested on: Danio rerio Tg(wt1b:EGFP) embryo, pronephros; experiment: glomerular width (mean of left and right), fold change vs DMSO control; higher = wider glomerulus
Method in brief: as §1

[3] = tested on: Danio rerio Tg(wt1b:EGFP) embryo, pronephros; experiment: fraction of imaged embryos annotated as normal kidney; higher = less nephrotoxic; extreme values may be limits of the assay
Method in brief: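 Dechorionated Tg(wt1b:EGFP) zebrafish embryos were exposed in 12-well plates to 25 μM compound in 0.5% DMSO, 5 mM HEPES-buffered E3 with 0.003% PTU, from 24 to 48 hpf at 28.5°C. Tricaine-anaesthetised larvae were oriented dorsally in agarose-filled 96-well plates, and pronephroi were imaged by widefield fluorescence (470 nm, 10 z-slices). Each embryo was manually annotated from maximum projections. The read-out is the fraction of embryos per treatment assigned to the normal-kidney category.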

[4] = tested on: Danio rerio Tg(wt1b:EGFP) embryo, pronephros; experiment: pronephric angle neck segment to proximal convoluted tubule (mean of left and right), fold change vs DMSO control; higher = larger pronephric angle
Method in brief: as §1

SMILES | glomerular separation [1] | glomerular width [2] | fraction of imaged embryos annotated as normal kidney [3] | pronephric angle neck segment [4]
NCCc1c[nH]c2ccc(O)cc12 [Serotonin hydrochloride] | 1.61 ± 1.2 | 0.902 ± 0.038 | 0.667 | 1.064 ± 0.007
Cc1cccc(C)c1NC1=NCCCS1 [Xylazine] | 0.757 ± 0.26 | 0.997 ± 0.018 | 0.833 | 0.966 ± 0.057
CCOC(=O)c1cncn1[C@H](C)c1ccccc1 [Etomidate] | 0.978 ± 0.27 | 0.949 ± 0.067 | 0.833 | 1.03 ± 0.011
O=[N+]([O-])O[C@H]1CO[C@H]2[C@@H]1OC[C@H]2O[N+](=O)[O-] [Isosorbide dinitrate] | 1.15 ± 0.34 | 0.9189 ± 0.0074 | 0.833 | 1.02 ± 0.024
CC(=O)OCC(=O)[C@H]1CC[C@H]2[C@@H]3CC[C@H]4C[C@H](O)CC[C@]4(C)[C@H]3C(=O)C[C@]12C [Alfadolone acetate] | 1.22 ± 0.64 | 0.942 ± 0.057 | 0.75 | 1 ± 0.018
CC(=O)OCC1=C(C(=O)O)N2C(=O)[C@@H](N)[C@H]2SC1 [Cephalosporanic acid, 7-amino] | 0.819 ± 0.17 | 1.136 ± 0.0094 | 1 | 0.977 ± 0.06
CCNCC(O)c1cccc(O)c1 (centres undefined) [Etilefrine hydrochloride] | 0.79 ± 0.23 | 0.9277 ± 0.0022 | 0.833 | 0.951 ± 0.051
CCC1(c2cccc(O)c2)CCCCN(C)C1 (centres undefined) [Meptazinol hydrochloride] | 1.01 ± 0.35 | 0.967 ± 0.024 | 0.917 | 0.984 ± 0.06
CC(C)CC(N(C)C)C1(c2ccc(Cl)cc2)CCC1 (centres undefined) [Sibutramine hydrochloride] | 0.986 ± 0.37 | 0.995 ± 0.021 | 0.417 | 1.08 ± 0.054
NCCCNCCSP(=O)(O)O [Amifostine] | 0.91 ± 0.29 | 1.04 ± 0.037 | 0.833 | 1.02 ± 0.074
CN[C@@H]1C[C@@H](c2ccc(Cl)c(Cl)c2)c2ccccc21 [Indatraline hydrochloride] | 0.788 ± 0.28 | 1.04 ± 0.011 | 0.833 | 0.9756 ± 0.0089
